# Measurements: PubChem BioAssay (NCI)
# Compounds without any hit were thinned out: in the full panel of roughly 83,000, 20% have a hit.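 Compound tested at a single concentration for 48 hours in 96-well plates; a percent growth value below 10 was scored as active.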 Values without a mark were called inactive. Calls of active or inactive are those of the source.
# Columns and labels:
# Assay in all cases: NCI-60 one-dose screen, 48 h (100 = growth as untreated, 0 = no growth, -100 = all killed)
# Settings in all cases: 10 µM unless noted
# [1] = test system: DU-145 prostate
# [2] = test system: K-562 leukemia
# [3] = test system: MALME-3M melanoma
# [4] = test system: MDA-MB-231 breast
# [5] = test system: RXF 393 renal
# [6] = test system: SF-268 CNS
# [7] = test system: SF-295 CNS
# [8] = test system: SF-539 CNS
# [9] = test system: UACC-257 melanoma
# [10] = test system: M14 melanoma
Compound,growth [1],growth [2],growth [3],growth [4],growth [5],growth [6],growth [7],growth [8],growth [9],growth [10]
COc1cccc(C2CC(=O)Nc3cc4c(cc32)CCC4)c1OC (configuration not stated),51.9%,14.1%,55.7%,60.3%,57%,66.2%,29%,60.7%,71.7%,25.5%
CCCCCCCCCCCCCCNc1nc(CO)ncc1-c1ccc(C(F)(F)F)cc1,103%,99.6%,91.8%,118%,99.8%,91.8%,97%,95.6%,94.7%,99.8%
COC1(OC)C2(Cl)C=C(c3ccccc3)C1(Cl)C(Cl)=C2Cl (configuration not stated),113%,88.8%,97.9%,110%,104%,101%,93.9%,91.5%,90.1%,97.2%
C=C[C@H]1C[C@@H]2C[C@@H]3[C@H]4C/C=C\C(=O)NCCCC5NC(=O)C(=C(O)/C=C/[C@@H]4CC(=O)[C@H]3[C@@H]2[C@H]1C)C5=O (some centres not stated),-95.7% (active),-58.1% (active),-72% (active),-75.6% (active),-85.6% (active),-88.6% (active),9.25% (active),-81.1% (active),-89.1% (active),
Cc1ccc(C)c2c1sc1nc3nc4sc5ccccc5n4c(=N)c3c(=O)n12,108%,132%,143%,93.5%,122%,95.6%,104%,101%,129%,94.8%
O=c1oc2ccccc2cc1-c1csc(N=Nc2c(O)[nH]c3ccc(Br)cc23)n1,109%,111%,99%,95.6%,115%,101%,101%,99.5%,97.3%,105%
COc1ccc(S(=O)(=O)c2ccc(C(N)=O)cc2)cc1NC(=O)c1[nH]c(C)c2c1CCCCC2=O,82.9%,46.5%,70.2%,28.9%,68.6%,74.2%,49.9%,48.7%,63.2%,
CCN1CCN(c2nc3ccccc3c3c(=O)c4cc(F)ccc4sc23)CC1,66.4%,10.2%,90.9%,51.8%,47.3%,53.7%,93.2%,86%,78.7%,
O=C(N/N=C(\CS(=O)(=O)c1ccccc1)c1cc2ccccc2oc1=O)c1ccccc1,111%,109%,110%,99.4%,132%,99.2%,101%,103%,94.6%,110%
CN1CCN(C)c2cncc(Br)c2C1=O,114%,102%,99.3%,106%,105%,102%,-85% (active),109%,90.3%,
Cc1nc(-c2ccccc2)cc2c(O)c(C(=O)N/N=C/Cc3ccccc3)[nH]c(=O)c12,113%,76.6%,116%,113%,127%,103%,117%,103%,94.5%,106%
O=C(NCc1ccc(F)cc1)C1CN(c2ccc(Cl)cc2)N(c2ccc(Cl)cc2)C1=O (configuration not stated),85.3%,23.3%,60%,84.3%,65.5%,65%,42.5%,87.6%,76.3%,
CCCCCCCC/C=C\CCCCCCCCOc1cccc(CC(=O)NCC[N+]2(C)CCOCC2)c1,93.6%,73.4%,93.3%,87.2%,6.07% (active),70.2%,89.1%,96.2%,93.6%,87%
c1ccc2cc(Cn3c(-c4ccc5ccccc5c4)[n+](Cc4ccc5ccccc5c4)c4ccccc43)ccc2c1,-19.2% (active),-45.1% (active),-58% (active),-72.9% (active),-65% (active),-83.5% (active),-79.1% (active),-75.2% (active),-38.5% (active),-72.8% (active)
Cc1c(C(=O)Nc2nc(-c3ccccc3)cs2)nnn1-c1ccccc1Br,51.8% [50 µM],20.3% [50 µM],17.5% [50 µM],44% [50 µM],76.4% [50 µM],61.5% [50 µM],31.2% [50 µM],63.8% [50 µM],13.2% [50 µM],43.1% [50 µM]
O=C(c1ccc2ncc(-c3nc(NC4CC4)ncc3F)n2c1)N1CCOCC1,11.3%,73.6%,71.2%,49.8%,-48.7% (active),1.39% (active),19.6%,-0.925% (active),46.1%,
Oc1cccc(Nc2nc(-c3ccccn3)cs2)c1,122%,93.8%,109%,98%,113%,110%,99.4%,98.3%,110%,111%
O=[N+]([O-])c1ccc2nc(N/N=C/c3ccc(O)cc3)sc2c1,60.1%,31.6%,65%,82.9%,103%,64.1%,86.7%,49.5%,66.6%,83%
O=c1ccc2ccccc2o1,112%,112%,110%,100%,116%,102%,97.7%,102%,101%,104%
Cn1c(=O)c(S(=O)(=O)c2ccccc2)cc2ccc3c(cnn3-c3ccc(Cl)cc3)c21,82.9%,91.6%,85.1%,75.7%,55.8%,80.6%,90.2%,45%,83.4%,83.7%
CCCN(CCC)c1ccc(/C=C/c2ccc3cc(OCC)ccc3n2)cc1,91.6%,72.9%,88%,109%,81.6%,90.7%,91.9%,90.7%,84.3%,86.4%
CCOC(=O)c1c(-c2cc(OC)c(OC)c(OC)c2)csc1N,101%,45.5%,92.1%,105%,93.2%,94.5%,65.4%,94.7%,104%,89.8%
Cc1ccc(C2SCC(=O)N2NC(=O)c2[nH]c3ccc(F)cc3c2-c2ccccc2)cc1 (configuration not stated),106%,75.8%,91.6%,86.4%,78.7%,93.4%,92.4%,97.6%,86.9%,109%
COc1ccc(/C=N/NC(=O)c2cnn3c2NC(c2ccccc2)C3)cc1OC1CCCC1 (configuration not stated),98.3%,70.4%,123%,66.6%,104%,93.4%,90.7%,87.2%,98.7%,93.5%
NC1=NC(c2ccccc2OS(=O)(=O)c2ccc(Br)cc2)n2c(nc3ccccc32)N1 (configuration not stated),109%,74.4%,104%,80.1%,109%,95.1%,99.1%,96%,96.8%,
COc1ccc(-c2nn(-c3ccc(NC(=O)c4ccc(Cl)c(Cl)c4)cc3)cc2-c2ccncc2)cc1Cl,68.4%,5.86% (active),43%,-16.3% (active),-82.1% (active),49.2%,-31.5% (active),26%,93.3%,6.62% (active)
COc1cccc2c(=O)c3c(sc12)c(NCCN(C)C)nc1ccccc13,3.35% (active),-60.5% (active),36.7%,12.3%,3.02% (active),20.7%,36%,22.5%,29.3%,
O=c1c2c(=NCCN3CCCC3)cc3c(=O)n(CCCN4CCOCC4)c(=O)c4ccc(c(O)n1CCCN1CCOCC1)c2c4-3,2.23% (active),3.73% (active),-70.7% (active),-24.5% (active),-66.3% (active),-26.8% (active),1.07% (active),-53.9% (active),-14.3% (active),-73.4% (active)
